Compound activity: PubChem, National Center for Advancing Translational Sciences (NCATS)
HCV inh: HCV inhibition; Huh7.5.1 HCVcc-Cre infection, luciferase reporter, 44 h; Potency, µM (doses to about 41.8 µM), most hits filed as inhibitors; 3.4% of 340,000 active; active = well fitted inhibition curve with a large enough effect; inconclusive = small, poorly fitted or top-dose-only effect, or another doubt; inactive = no such curve, though single readings can be large or run the other way
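Whole-lifecycle infectious HCVcc-Cre system; cells 1,000/well, compound then virus (~0.5 moi) added 4 h after plating, 44 h culture. Luciferase read 15 sec following 15 min substrate incubation, room temp.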
FMDV inh: blocks foot and mouth disease virus | FMDV antiviral cell-based qHTS | Potency, µM (top dose mostly 57.9 µM), actives largely listed as inhibitors | 1.2% of 410,000 active | AID 1159524; calls by dose curve; tested in HEK293T cells; also: read-out not given here; nearly all actives have a fitted effect of over 45% in size
Marburg entry inh: inhibitors of Marburg virus binding or cell entry | Marburg virus pseudotyped entry inhibition, cell reporter | Potency, µM (series often up to 37.8 µM), most hits filed as inhibitors | 1.8% of 300,000 active | AID 540276; calls by dose curve; tested in HEK293 cells
LASV entry inh: blocks Lassa virus binding to or entry into cells | Potency, µM (highest dose often 37.9 µM), hits mostly inhibitors | 1.2% of 300,000 active | Lassa virus pseudotype entry inhibition, cell reporter; calls by dose curve; tested in HEK293 cells; also: nearly all actives have a fitted effect of over 50% in size
HCMV antiviral: blocks human cytomegalovirus replication | 4.5% of 410,000 active | HFF cells, HCMV-luciferase reporter, 72 h; hits give low values | activity change, negative = inhibition, % at 57.5 µM; in the data active = activity change below about -60%; inconclusive = no clear call, values can overlap the other calls; inactive = above about -39%
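Screen run at 2 compound doses on HFFs infected with reporter HCMV, MOI 1 PFU/cell. Luciferase activity from cell lysates at 72 h post infection gave inhibition relative to buffer-only and Salinomycin wells.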
Hits are given with their value; i = inactive; ? = inconclusive; nt = no result shown; ! = not confirmed by another sample. Shown are actives, neighbours in structure and some others; about 7.9% of the full set was active somewhere.

SMILES | HCV inh | FMDV inh | Marburg entry inh | LASV entry inh | HCMV antiviral
COc1cccc(-c2cnc3c(NC=O)cc(-c4ccc(OC)cc4OC)cn23)c1 | nt | ? | nt | nt | -92
Nc1cc(=O)[nH]c(SCC(=O)NNC(=O)c2ccccc2)n1 | i | i | i | ? | i
COc1ccc(F)cc1S(=O)(=O)NCC(c1ccco1)S(=O)(=O)c1cccs1 (stereo not given) | nt | i | nt | i | -63
COc1ccc(-c2cc(NC=O)c3ncc(-c4cc(OC)c(OC)c(OC)c4)n3c2)cc1 | nt | i | nt | nt | -81
COc1ccc(-c2cc(NC=O)c3ncc(-c4cccc(OC)c4)n3c2)cc1 | nt | i | nt | nt | i
CCN(CC)S(=O)(=O)c1ccc(N/N=C/c2ccc(O)cc2O)nc1 | ? | i | 3.3µM | 2.3µM | -101
CC1CC(C)CN(C(=O)C(C)N2CCN(S(=O)(=O)c3ccc(Br)s3)CC2)C1 (stereo not given) | ? | ? | ? | ? | i
CC1(C)CSC(=NCc2ccccc2)N1 | 10µM | i | i | i | i
CCCCn1c(=O)c(C(=O)NCc2ccco2)c(O)c2ccccc21 | 14µM | i | i | i | i
CC(=O)Nc1cc(-c2ccc(N3CCN(C)CC3)cc2)cn2c(-c3ccc(F)c(Cl)c3)cnc12 | nt | i | nt | nt | i
COc1ccc(COC(=O)N/N=C2\C[C@@H](O)[C@@H](O)[C@@H]3[C@@H]4C(=O)N(c5cccc(Oc6ccccc6)c5)C(=O)[C@@H]4CC[C@@H]23)cc1 | nt | nt | i | nt | nt
O=C(CCN1C(=O)/C(=C/c2ccccc2Cl)SC1=S)Nc1ccccn1 | i | i | nt | nt | i
O=[N+]([O-])c1cccc(N/N=C/c2cc([N+](=O)[O-])ccc2O)c1 | i | i | ? | ? | i
O=[N+]([O-])c1ccc(O)c(/C=N/Nc2ccccn2)c1 | 2.5µM | i | ? | ? | -102
Cc1ccc2[nH]c(=O)cc(C(=O)OC(C)C)c2c1 | i | i | i | ? | i
COc1ccc(-c2cc(NC=O)c3ncc(-c4ccc(OC)c(OC)c4)n3c2)c(OC)c1 | nt | i | nt | nt | -74
Cc1ccc2nc(-c3ccc(Br)cc3)cc(C(=O)NCC3CCCO3)c2c1 (stereo not given) | nt | i | nt | nt | -100
Cc1ccc2c(Cl)c(C(=O)NCC3CCCO3)sc2c1 (stereo not given) | 2.2µM | i | ? | ? | i
N#Cc1ccccc1Cn1cc(/C=N/Nc2ccc([N+](=O)[O-])cn2)c2ccccc21 | 2.5µM | i | ? | i | i
COc1cc(OC)c(OC)cc1CN(C)C(c1ccccc1)c1nnnn1-c1ccccc1C (stereo not given) | 13µM | i | ? | ? | i
CC(C)(CNC(=O)c1ccccc1NS(C)(=O)=O)N1CCCCC1 | i | i | ? | ? | i
Cc1ccc(N(CC2=NCCN2)c2cccc(O)c2)cc1 | ? | i | 23µM | ? | -66!
COc1ccc(-c2nc3cc(C)ccc3cc2CN(C(=O)c2csc(C)n2)C2CC2)cc1OC | nt | i | nt | nt | nt
O=C(CSC1=NCCN1)NC(c1ccccc1)c1ccccc1 | 10µM | 32µM | i | ? | i
COC(=O)CC=C1c2ccccc2[C@@H](NC(=O)OC)[C@@H]1C | nt | nt | i | nt | nt
SMILES | HCV inh | FMDV inh | Marburg entry inh | LASV entry inh | HCMV antiviral
O=C(Nc1nnc([C@@H]2C[C@H](O)[C@@H](CO)O2)s1)c1cccc(OC(F)(F)F)c1 | nt | i | nt | nt | -84
COc1ccc(CN(C)c2ccc(-c3nc(-c4ccc(OC)c(OC)c4)no3)cc2[N+](=O)[O-])cc1 | nt | i | i | i | i
c1csc(CNc2ccc3c(c2)OCCO3)c1 | ? | ? | 1µM | ? | -86
CC(C)[C@H](NC(N)=O)C(=O)Nc1cccc([N+](=O)[O-])c1 | i | i | i | i | i
Cc1sc2nc(C3CC3)nc(N3CCN(C(=O)c4ccc(F)cc4)CC3)c2c1C | ? | i | ? | ? | -81
CC1(c2ccc3ccccc3c2)NC(=O)N(CC(=O)Nc2cccc(S(=O)(=O)N3CCOCC3)c2)C1=O (stereo not given) | i | 35µM | ? | i | ?
O=[N+]([O-])c1ccc(NN=Cc2ccccc2O)nc1 | ? | i | ? | ? | -98
C[C@H]1CC[C@H]2C(=O)N(Cc3ccc(Cl)cc3)C[C@@H](O)CN2[C@H]1c1ccc(Br)cc1 | nt | nt | i | nt | nt
CCCCCCNC(=O)Nc1ccccc1 | i | i | i | i | i
CCCCCCCn1c(=O)c(C(=O)Nc2cnccn2)c(O)c2ccccc21 | ? | i | ? | ? | -62
CC(C)Cn1c(=O)c(C(=O)Nc2ccncc2)c(O)c2ccccc21 | 10µM | i | nt | nt | i
CC1(C)CC(=O)C2=C(C1)N=C1SCCC(=O)N1C2c1cccc([N+](=O)[O-])c1 (stereo not given) | i | i | nt | nt | i
CC1=NN(c2ccc(C)cc2)C(=O)/C1=C\C=C\c1ccccc1 | i | 28µM | i | i | -81
COc1ccc(CN(C)C(c2ccccc2)c2nnnn2-c2ccccc2C)c(OC)c1C (stereo not given) | i | i | ? | ? | i
